PubChem BioAssay AID2314 (National Center for Advancing Translational Sciences (NCATS), 2010)
About 37,000 (12%) of roughly 300,000 compounds were called active. This is one part of a sample in which actives are shown more often than they occur. Unmarked numbers belong to inactive results. No stated cut-off is given here; in the data, active means max response mostly above about 13% (no sharp cut-off); inactive means mostly below about 14%.

Assay: Cycloheximide Counterscreen for Small Molecule Inhibitors of Shiga Toxin; further: read at 38.3 µM for the half of the compounds with a filed dose; 0% is about no effect
Settings: cell reporter, cycloheximide protein synthesis inhibition counterscreen; hits give high values

SMILES	max response
COc1ccccc1C(=O)CSc1cccc[n+]1[O-]	9.7%
COc1cc(NC(=O)C2CC(c3ccccc3O)=NO2)c(OC)cc1Cl (stereo unspecified)	-1.7%
CCCCNC(=O)N(O)C1N(/N=C/c2ccccc2O)C(=S)SC1(C)C (stereo unspecified)	40.5% (active)
CSc1nc(O)c(Cc2ccccc2)c(=O)[nH]1	-3.85%
C[C@H](NC(=O)NCCc1ccccc1)C(=O)O	-6.82%
COc1cccc(OC)c1C(=O)NC(=S)NCc1ccco1	5.2%
OC(c1ccccc1)C(CN1CCOCC1)c1ccccc1 (stereo unspecified)	6.46%
COc1ccc(CN2C3CCCC2CC(NC(=O)c2cccc(F)c2)C3)cc1 (stereo unspecified)	-1.01%
CC(=O)NCCC(=O)Nc1nc(-c2ccc3c(c2)OCCO3)cs1	36.2% (active)
CCCCOc1ccc(C(=O)N/C(=C/C=C/c2ccccc2)C(=O)N2CCOCC2)cc1	-4.3%
COC(=O)c1ccc(NC(=O)c2cc(Cl)ccc2OC)cc1	0.237%
CCCn1c(C(O)c2ccc(OCC)cc2)nc2ccccc21 (stereo unspecified)	-3.7%
CCOc1ccc(NC(=O)[C@H](C)NC(=O)C2CC(=O)N(c3ccc(OC)cc3)C2)cc1 (stereo partly specified)	4.95%
CC(=O)C1C(c2ccc(Cl)cc2)NC(=O)NC1(O)C(F)(F)F (stereo unspecified)	-2.92%
COc1ccc(N2CCC(CNC(=S)Nc3c(C)cccc3C)C2)cc1 (stereo unspecified)	-1.13%
COc1ccc(-c2nc3n(c(=O)c2C#N)CCS3)c(OC)c1	-3.87%
Cc1ccc(-n2c(C)cc(/C=N/Nc3ccc([N+](=O)[O-])cn3)c2C)c(C)c1	20.7%
Cc1ccc(S(=O)(=O)NCCSC(C)(C)C)cc1	1.94%
CCOCCCNCc1cc(Br)ccc1OCC	1.32%
O=C1c2cccc(OCC(=O)N3N=C(c4cccs4)CC3c3ccc(F)cc3)c2CCN1Cc1ccccc1 (stereo unspecified)	4.05%
Cc1ccc2cc(/C=N/Nc3ccc(C(=O)O)cc3)c(Cl)nc2c1	33.1% (active)
O=C1c2ccccc2NC(c2ccccn2)N1NS(=O)(=O)c1ccccc1 (stereo unspecified)	3.3%
CCn1ccnc1CN(C)C(=O)c1cc(COc2ccc(Cl)cc2OC)on1	39.1% (active)
CCOC(=O)C1=C(C)OC(N)=C(C#N)C1c1cncc(-c2ccc(F)cc2)c1 (stereo unspecified)	-4.52%

SMILES	max response
Cc1ccc2nc(/C(C#N)=C\c3ccc(OC(=O)c4cccs4)cc3)[nH]c2c1	29.1% (active)
CN(C(=O)CC1C(=O)NCCN1Cc1ccc(F)cc1Cl)C1CCCCC1 (stereo unspecified)	-2.54%
CCOc1ccc(N(CC(=O)NCCc2ccc(F)cc2)S(=O)(=O)c2ccccc2)cc1	0.706%
CC(C)(C)NC(=O)CSC(=Nc1ccccc1F)NC#N	27.7% (active)
Nc1ccc(Oc2ccc(Cl)cc2)cc1	10.9%
CCC1C(=O)NCCN1C(=O)c1ccc2nc(Cc3ccc(OC)cc3)oc2c1 (stereo unspecified)	16.3%
S=c1[nH]nc(-c2ccco2)n1/N=C/c1ccccc1	-1.31%
O=C(NCCCn1ccnc1)c1cc(-c2ccccc2)on1	27.9% (active)
Cc1cc(C)nc(Nc2n[nH]c(-c3ccccc3N)n2)n1	52% (active)
O=C(N/N=C/c1ccc([N+](=O)[O-])cc1)c1c[nH]c2ccccc12	26.3% (active)
COC(c1ccccc1)c1nnc(CCC(=O)N2CCN(CCOc3ccccc3)CC2)o1 (stereo unspecified)	-3.13%
CCn1c(=S)[nH]c2sc3c(c2c1=O)CCCCC3	-1.45%
O=C(O)c1ccc(COCC(F)(F)F)cc1	-3.85%
CC(/C=C/c1ccco1)=N/NC(=O)C1COc2ccccc2O1 (stereo unspecified)	7.66%
Cc1ccc(S(=O)(=O)N(C)C)cc1NC(=O)/C=C/c1cccs1	-3.65%
Cc1cccc(-n2c(O)c(/C=N/N3CCOCC3)c(=O)[nH]c2=S)c1	-8.26%
CC1(C)C2CCC1(CS(=O)(=O)NCCc1c[nH]c3ccccc13)C(=O)C2 (stereo unspecified)	-4.31%
COc1cc(CNC2CCCC2)c(Br)cc1OCc1ccccc1	7.1%
COc1ccc(NC(=S)N2N=CCC2c2ccccc2)cc1 (stereo unspecified)	36.2% (active)
O=C(Nc1ccccc1N1CCOCC1)c1ccc(OCc2cscn2)cc1	-3.59%
C/C(=C\C(=O)c1ccc(Br)cc1)N1CCCCC1	-3.58%
COC(=O)c1cccc(N(CC(=O)NCC2CCCO2)C(=O)CCC(=O)Nc2cc(C)on2)c1 (stereo unspecified)	-2.44%
O=C(N/N=C\c1ccc(-c2ccc(Cl)c(Cl)c2)o1)C(=O)N1CCCC1	-1.36%
CCOC(=O)C1=C(C)NC(=O)N(C(C)=O)C1c1ccc(Cl)cc1 (stereo unspecified)	-4.1%

SMILES	max response
CC(NC(=O)C(C)(C)C)C(c1cccs1)N1CCN(Cc2ccccc2)CC1 (stereo unspecified)	1.72%
CCOC(=O)C(Cc1ccc(N)cc1)N1C(=O)c2ccccc2C1=O (stereo unspecified)	15%
Cc1nc(-c2nnc(SCC(=O)Nc3cc(C(F)(F)F)cc(C(F)(F)F)c3)n2C)cs1	-0.852%
O=C(O)C1CC=CCC1C(=O)Nc1ccccc1C(=O)N1CCN(c2ccccc2)CC1 (stereo unspecified)	-3.82%
Cc1nnc(NC(=O)/C=C/c2ccco2)s1	25.7% (active)
CC(C)(COC(=O)Nc1ccccc1)COC(=O)Nc1ccccc1	19% (active)
Cc1nc(-c2ccc(Cl)cc2)sc1C(=O)NN	0.842%
CC(C)(C)c1ccc(C(=O)NCCC(=O)NCc2ccco2)cc1	6.14%
O=C(Nc1ccccc1F)c1cc(S(=O)(=O)N2CCCCC2)cs1	13.9% (active)
O=C(Cn1nnc(-c2ccccc2)n1)NCc1ccccc1	-2.67%
O=C(Nc1ccncc1)Nc1ccc(F)cc1	21.6% (active)
COc1ccc(Cl)cc1C(=O)NCC#N	-1.71%
COc1ccc(NC(=O)[C@H](NC(=O)[C@@H]2Cc3ccccc3CN2)c2ccccc2)cc1	-1.13%
Cn1c(SCC(=O)N2CCOCC2)nnc1-c1ccc(NC(=O)c2ccccc2F)cc1	-4.11%
COc1ccc2c(c1)c(=O)c(C(=O)c1ccc(Cl)cc1)cn2CC(=O)Nc1ccc(F)cc1	-2.23%
CC(=O)c1sc2nc(SCC(=O)N3CCCCC3)[nH]c(=O)c2c1C	-3.21%
CCCCN(CCCC)CCCNC(=O)CN1C(=O)COc2ccc(S(=O)(=O)N3CCC(C)CC3)cc21	-3.42%
CCCNC(=O)c1ccc(Cl)c(Cl)c1	-2.92%
COc1cc(C2C(C(=O)c3ccco3)=C(O)C(=O)N2c2cc(C)on2)ccc1OCc1ccccc1 (stereo unspecified)	-4.25%
O=Cc1ccc(OCc2cn3ccccc3n2)cc1	31.8% (active)
COc1ccc(NS(=O)(=O)c2cc(C(=O)Nc3ccccc3C(=O)O)ccc2C)cc1	1.17%
O=C(Cn1nc([N+](=O)[O-])nc1Br)NC1CCCCC1	-4.71%
N#C/C(=C/c1ccc(N2CCCCC2)o1)C(=O)NCCc1c[nH]c2ccccc12	-3.38%
COc1ccc(-c2[nH]nc(-c3ccccc3)c2-c2nc3ccccc3[nH]2)cc1	-1.76%

SMILES	max response
CC(=O)c1cc(C#N)c(SCC(=O)Nc2nccs2)nc1C	24.6% (active)
CC(=O)c1ccc(NC(=O)CCNS(=O)(=O)c2cc(Br)cnc2N)cc1	-6.69%
O=C(Nc1ccccc1C(=O)N1CCCCCC1)c1ccccc1Cl	-3.34%
O=C(CN1C(=O)c2cccnc2Oc2ccc(Cl)cc21)Nc1ccc(F)cc1	-3.07%
O=c1oc2ccccc2c(NC2CCCCC2)c1NS(=O)(=O)c1ccc(Cl)cc1	-6.15%
O=C(Nc1cccc(Cl)c1N1CCOCC1)c1cccnc1	6.59%
CCOc1ccc(NC(=O)CSc2nncn2C)cc1	3.07%
Cc1nnc(C)n1/N=C/c1ccc(C(C)C)cc1	4.86%
O=C(COc1ccc(-c2ccccc2)cc1)NN=C1CCCC1	-1.28%
CCc1nnc(NC(=O)[C@@H](NC(=O)c2cccc(C)c2)C(C)C)s1	-2.22%
CCCCNC(=O)CSc1nc2ccc(NC(=O)CSc3nnc(COc4ccccc4C)n3C)cc2s1	5.25%
O=C(CSc1nnnn1C1CCCC1)Nc1ccc2c(c1)OCCO2	20.7% (active)
c1ccc2cc3c(NCCN4CCOCC4)ccnc3cc2c1	-2.42%
O=C(COC(=O)c1ccc(Oc2ccccc2)cc1)Nc1nnc(-c2ccccc2)o1	13.5%
O=C(c1cc2nc(-c3ccccc3)cc(-c3ccccc3)n2n1)N1CCC2(CC1)OCCO2	3.88%
O=C(c1ccco1)N1CCN(c2cccc(Cl)c2)CC1	23.2% (active)
O=C1Nc2cc(C(=O)N3CCN(c4ccc(F)cc4)CC3)ccc2NC1CSCc1cccc(F)c1 (stereo unspecified)	2.89%
NNC(=O)c1ccc(Cl)cc1Cl	9.54%
CC(=O)N1CCOc2ccc(S(=O)(=O)N3CCC(C(=O)Nc4ccccc4F)CC3)cc21	-0.955%
O=C(C1CCN(S(=O)(=O)c2ccc(Br)s2)CC1)N1CCN(c2ccccc2)CC1	-2.23%
O=C1Oc2ccccc2C(=O)/C1=C/c1ccccc1O	12.4%
O=C(Nc1cnccn1)c1cccnc1	-3.29%
O=C(CCc1nnc2ccc(NCCCN3CCCC3=O)nn12)NCc1ccccc1Cl	-2.54%
COc1ccc(/C=N/NC(=O)c2cccc(C(F)(F)F)c2)cc1	6.57%
